Screens: PubChem, National Center for Advancing Translational Sciences (NCATS)
The list is not random: actives were taken first. Their share in the collection is about 3.2%.
RE007 growth inh: less growth of the S. pombe RE007 Vpr strain. S. pombe RE007 Vpr strain, BacTiter-Glo ATP luminescence, 24 h. Potency, µM (highest dose often 92.2 µM), for the others: at the highest dose activity change, negative = less growth, hits mostly inhibitors. 0.21% of 360,000 active; active = well fitted falling curve with a large enough effect; inconclusive = small, poorly fitted or top-dose-only effect; inactive = no such curve, though single readings can be large or run the other way; note: nearly all actives have a fitted effect of over 50% in size
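Fission yeast RE007 carrying one integrated HIV-1 vpr copy, seeded at OD 0.01 in PMG+AL medium with 23 nL pinned compound. Grown 24 h at 30 degrees; viability read by BacTiter-Glo luminescence after 5 min.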
AMA1-RON2 inh: inhibitors of Plasmodium falciparum AMA1-RON2 interaction. Potency, µM (highest dose often 58.2 µM), inactives show at the top dose activity change, negative = inhibition, actives largely listed as inhibitors. AID 720542. 0.2% of 360,000 active. AlphaScreen AMA1-biotinylated RON2 peptide binding;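 note: 0% = vehicle wells and -100% = peptide control; nearly all actives have a fitted effect of over 45% in size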
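AMA1 (3D7) with his tag at 25 nM final met compounds first, then biotinylated RON2 peptide at 25 nM; detection used donor plus acceptor beads, 10 µg/mL apiece, read by AlphaScreen after 30 min at room temperature.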
AmpC detergent: AmpC beta-lactamase inhibition with detergent present; AmpC hydrolysis of nitrocefin, absorbance 480 nm, 0.01% Triton; AID 485294; P00811; Potency, µM (top dose mostly 114 µM), for inactives: top-dose activity change, negative = inhibition, most hits filed as inhibitors; 0.041% of 370,000 active;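 note: 0% = no-compound wells and -100% = no-enzyme wells; nearly all actives have a fitted effect of over 25% in size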
Target sequence (P00811 whole entry, looked up): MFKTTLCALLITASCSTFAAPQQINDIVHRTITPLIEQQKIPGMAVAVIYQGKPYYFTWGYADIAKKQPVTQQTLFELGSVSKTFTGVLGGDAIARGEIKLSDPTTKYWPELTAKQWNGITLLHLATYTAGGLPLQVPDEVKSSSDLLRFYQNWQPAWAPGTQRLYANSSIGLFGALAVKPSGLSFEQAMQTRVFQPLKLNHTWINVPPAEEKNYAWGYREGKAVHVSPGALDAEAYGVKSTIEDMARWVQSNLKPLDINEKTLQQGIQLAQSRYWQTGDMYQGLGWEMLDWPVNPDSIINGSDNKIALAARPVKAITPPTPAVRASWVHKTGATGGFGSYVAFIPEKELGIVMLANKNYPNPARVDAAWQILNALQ
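20 mM phosphate pH 7.0 + 0.01% (detergent screen) or 0.0001% Triton X-100; 5.3 nM AmpC reagent; cpd preinc 15 min RT; nitrocefin (800 uM stock) to start; A480 q20 s × 4 min; Activity was normalised to no-enzyme and no-compound control wells.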
AmpC inh no detg: inhibitors of E. coli AmpC beta-lactamase without detergent; AmpC nitrocefin hydrolysis, absorbance 480 nm, 0.0001% Triton; Potency, µM (titrated, usually from 57.1 µM), for inactives: top-dose activity change, negative = inhibition, hits mostly inhibitors; 0.52% of 330,000 active;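 note: plate controls were no compound for no effect and no enzyme for full effect; nearly all actives have a fitted effect of over 20% in size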
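20 mM phosphate pH 7.0 + 0.01% (detergent screen) or 0.0001% Triton X-100; 5.3 nM AmpC reagent; cpd preinc 15 min RT; nitrocefin (800 uM stock) to start; A480 q20 s × 4 min; Activity was normalised to no-enzyme and no-compound control wells.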
Sm TGR inh: inhibitors of Schistosoma mansoni thioredoxin glutathione reductase; Q962Y6; 3% of 360,000 active; Potency, µM (series often up to 114 µM), for inactives: top-dose activity change, negative = inhibition, hits mostly inhibitors; purified TGR, DTNB reduction, TNB absorbance 405 nm; note: nearly all actives have a fitted effect of over 60% in size
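Kinetic colorimetric format: TGR-catalysed, NADPH-driven DTNB reduction monitored via TNB absorbance. Enzyme dispensed at 20 nM; compound exposure 15 min at room temperature before reaction start.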
An asterisk follows results filed as active; ? = inconclusive; nt = no result given; [ ] = dose if it differs, or a comment. Unless noted, calls come from the whole dose curve; as a rule, active = well fitted curve in the direction sought with a large enough effect; inconclusive = small, poorly fitted or top-dose-only effect, or another doubt; inactive = no such curve, though single readings can be large; an effect the other way counts as inactive or inconclusive. Unless noted, % is set by controls: 0 for no effect and ±100 for the full control effect; potency is the fitted concentration of half-maximal effect.

SMILES	RE007 growth inh	AMA1-RON2 inh	AmpC detergent	AmpC inh no detg	Sm TGR inh
CCc1ccc(-c2nc(CSCC(=O)NCc3ccco3)c(C)o2)cc1	38%	15%	-3%	27%	28µM*
COc1ccc(C(C)=O)cc1COC(=O)c1ccc(N)c([N+](=O)[O-])c1	-18%	3%	3%	5%	8.9µM*
Cc1ccccc1CS(=O)(=O)c1nnc([C@H](Cc2ccccc2)NC(=O)OC(C)(C)C)o1	-15%	17%	28µM*	13µM*	1.1µM*
O=C(O)CCc1ccc(-c2ccc(Cl)cc2)n1CC(=O)Nc1ccccc1	2%	-7%	-14%	1%	?
Cc1cccc(NC(=O)CSc2nc(N)cc(N)n2)c1	0%	18%	3%	-10%	4%
Cc1ccccc1NC(=O)c1sc2nc3n(c(=O)c2c1C)N=C(c1ccccc1)CS3	nt	nt	-7%	nt	-12%
O=C(N/N=C/c1cc(Br)c(Br)o1)c1ccc2c(c1)OCCO2	-15%	3%	0%	-51%	11µM*
c1cncc(C(c2nnnn2C2CCCCC2)N2CCCCC2)c1 (stereo not given)	-13%	15%	3%	16%	4%
CCOc1ccc(CC(=O)NNC(=O)/C=C/C(=O)O)cc1	1%	70%	5%	-21%	18µM*
COc1ccc(N2CCN(c3oc(COc4ccc(Cl)cc4Cl)nc3C#N)CC2)cc1	3%	25µM*	?	-19%	0%
CC1CCN(S(=O)(=O)c2ccc(NC(=O)c3cccs3)cc2)CC1	-1%	-2%	?	28µM*	11%
CN(C)S(=O)(=O)c1ccc(C(=O)OCc2nnc(-c3ccccc3)o2)cc1	-14%	6%	-3%	30%	0%
O=C(OCC(=O)N1CCCC1=O)c1cc(Cl)ccc1O	16µM*	16%	-18%	-12%	-2%
Cc1cc(C)cc(NC(=O)CCS(=O)(=O)c2ccc3c(c2)oc(=O)n3C)c1	nt	nt	-3%	nt	-22%
O=c1[nH]c2ccc(Br)cc2c(-c2ccccc2)c1CN1CCOCC1	5%	-10%	?	53%	35µM*
O=C(O)c1cccc2cccnc12	5%	-22%	-2%	-10%	2%
COc1cc(C(O)c2nc(-c3cc(F)cc(F)c3)cs2)ccc1F (stereo not given)	4%	5%	nt	nt	nt
CCOc1ccc(CN2CCN(C3CCC3)CC2CCO)cc1 (stereo not given)	7%	-10%	-5%	-15%	13µM*
C[C@@H]1[C@@H](Sc2ccccc2)CC(=O)O[C@@H]1c1ccc(-c2ccccc2)cc1	-1%	24%	nt	nt	nt
CCCCOc1ccc(C2C(=O)N(C3CCCCC3)CC(=O)N2CCCC)cc1 (stereo not given)	nt	nt	6%	nt	16%
CCCSCCCNC(=O)CC1Oc2ccccc2NC1=O (stereo not given)	-5%	-6%	?	-14%	-24%
O=C(/C=C/c1ccccc1)c1ccccn1	35µM*	7%	-4%	-30%	?
CCOC(=O)N1CCC(NC(=O)c2ccc(CS(=O)(=O)c3c(Cl)cccc3Cl)o2)CC1	2%	16%	?	42%	?
O=C(Cn1c(=O)nc(-c2ccccc2)c2cc(Cl)ccc21)NCCCc1ccccc1	nt	nt	8%	nt	-8%
CCCCc1cc(-c2n[nH]c(=S)o2)c2ccccc2n1	-6%	101%	-16%	-48%	45µM*
SMILES	RE007 growth inh	AMA1-RON2 inh	AmpC detergent	AmpC inh no detg	Sm TGR inh
COc1cc(-c2cc(OC)c3c(C)oc(C)c3c(=O)c2)ccc1O	-6%	-10%	-13%	0%	-15%
CCC(=O)N1CCc2cc(S(=O)(=O)NC(C(=O)Nc3cc(OC)cc(OC)c3)C(C)C)ccc21 (stereo not given)	nt	nt	-2%	nt	4%
COc1ccc(N2CCN(c3oc(COc4ccccc4)nc3C#N)CC2)cc1	-2%	?	0%	27%	6%
CCS(=O)(=O)c1ncc(Cl)c(C(=O)Nc2ccc(S(=O)(=O)N3CCCC(C)C3)cc2)n1 (stereo not given)	8%	4%	?	31%	0.35µM*
O=C1NC(c2cn(-c3ccccc3)nc2-c2cccs2)C(C(=O)c2cccnc2)C(O)(C(F)(F)F)N1 (stereo not given)	-25%	-1%	?	0%	?
Cc1ccc2c(c1)C(C)(C)[C@]1(C)NC(=O)CCN21	-4%	4%	-6%	-17%	7%
COc1ccc(NC(=O)CCS(=O)(=O)c2ccc3nc(C)sc3c2)cc1Cl	nt	nt	-11%	nt	2%
